According to PubChem BioAssay AID1159580 (chemical genetic matrix, 2015):
Values joined by “and” are separate entries in the source; they are usually repeats but may differ in a detail not shown here. Equal values may be shown once. About 2,000 (36%) of roughly 5,500 compounds were called active. Not shown: some 18% with an inconclusive outcome. No stated cut-off is given here; in the data, active means normalized growth mostly below about 0.91 (no sharp cut-off); inconclusive means no clear call, values can overlap the other calls; inactive means mostly above about 0.92. The list shows a part of the results.

Experiment: chemical genetic growth profiling, strain panel (AID 1159580);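 further: tested at 20 µM; growth read once vehicle control cultures reached saturation at 30 °C; 1 = growth at the plate median or of vehicle wells; lower values mean less growth of the strain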
Details: S. cerevisiae deletion strains, growth OD

Measured: normalized growth

CN(C)C(=S)SSC(=S)N(C)C
active: locus YAL013W, strain DEP1, hits give low values 0.0581 | locus YAL021C, strain ccr4, hits give low values 0.0666 | locus YAL026C, strain drs2, hits give low values 0.0601 | locus YAL030W, strain snc1, hits give low values 0.0553 | locus YBL061C, strain skt5, hits give low values 0.0618 | locus YBR009C, strain hhf1, hits give low values 0.0687 | locus YBR021W, strain FUR4, hits give low values 0.0817 | locus YBR023C, strain chs3, hits give low values 0.061 | locus YBR171W, strain sec66, hits give low values 0.074 | locus YBR229C, strain ROT2, hits give low values 0.048 | locus YBR231C, strain swc5, hits give low values 0.0647 | locus YBR279W, strain paf1, hits give low values 0.0589 | locus YCL011C, strain gbp2, hits give low values 0.0557 | locus YCL016C, strain dcc1, hits give low values 0.0628 | locus YCL029C, strain bik1, hits give low values 0.0606 | locus YCL061C, strain MRC1, hits give low values 0.0642 | locus YCL069W, strain vba3, hits give low values 0.0641 | locus YCR088W, strain abp1, hits give low values 0.0578 | locus YDL005C, strain med2, hits give low values 0.0735 | locus YDL035C, strain GPR1, hits give low values 0.0496 | locus YDL040C, strain nat1, hits give low values 0.0566 | locus YDL074C, strain BRE1, hits give low values 0.08 | locus YDL101C, strain DUN1, hits give low values 0.0541 | locus YDL134C, strain PPH21, hits give low values 0.048 | locus YDL192W, strain arf1, hits give low values 0.0606 | locus YDR001C, strain nth1, hits give low values 0.0555 | locus YDR069C, strain doa4, hits give low values 0.0622 | locus YDR101C, strain arx1, hits give low values 0.0568 | locus YDR137W, strain rgp1, hits give low values 0.0857 | locus YDR150W, strain NUM1, hits give low values 0.0561 | locus YDR159W, strain sac3, hits give low values 0.0951 | locus YDR162C, strain NBP2, hits give low values 0.0528 | locus YDR195W, strain ref2 0.147 | locus YDR297W, strain sur2, hits give low values 0.0586 | locus YDR318W, strain mcm21, hits give low values 0.0615 | locus YDR334W, strain swr1, hits give low values 0.0607 | locus YDR335W, strain msn5, hits give low values 0.0573 | locus YDR388W, hits give low values 0.0573 | locus YDR392W, strain spt3, hits give low values 0.0953 | locus YDR502C, strain sam2, hits give low values 0.0603 | locus YEL003W, strain gim4, hits give low values 0.0529 | locus YEL037C, strain rad23, hits give low values 0.0561 | locus YEL061C, strain CIN8 (second series), hits give low values 0.06 | locus YEL061C, strain CIN8, hits give low values 0.0482 | locus YER015W, strain faa2, hits give low values 0.0644 | locus YER016W, strain bim1, hits give low values 0.0587 | locus YER110C, hits give low values 0.0744 | locus YER111C, strain swi4, hits give low values 0.0843 | locus YER155C, strain BEM2 (second series), hits give low values 0.0839 | locus YER155C, strain BEM2, hits give low values 0.0634 | locus YER167W, strain BCK2, hits give low values 0.0494 | locus YFR010W, strain ubp6, hits give low values 0.067 | locus YGL078C, strain dbp3, hits give low values 0.0559 | locus YGL086W, strain mad1, hits give low values 0.0545 | locus YGL167C, strain pmr1, hits give low values 0.0722 | locus YGL173C, strain kem1, hits give low values 0.0644 | locus YGL227W, strain vid30, hits give low values 0.0589 | locus YGL240W, strain doc1, hits give low values 0.0761 | locus YGL248W, strain PDE1, hits give low values 0.0464 | locus YGL253W, strain hxk2, hits give low values 0.0521 | locus YGR078C, strain PAC10, hits give low values 0.0501 | locus YGR135W, strain pre9, hits give low values 0.0684 | locus YGR229C, strain SMI1, hits give low values 0.0575 | locus YGR252W, strain gcn5, hits give low values 0.158 | locus YHR013C, strain ard1, hits give low values 0.107 | locus YHR027C, strain rpn1, hits give low values 0.0609 | locus YHR030C, strain SLT2, hits give low values 0.0503 and 0.115 | locus YHR079C, strain IRE1 (second series), hits give low values 0.0559 | locus YHR079C, strain IRE1, hits give low values 0.109 | locus YHR094C, strain hxt1, hits give low values 0.0581 | locus YHR129C, strain ARP1, hits give low values 0.0536 | locus YHR142W, strain chs7, hits give low values 0.0711 | locus YHR200W, strain rpn10, hits give low values 0.0592 | locus YIL066C, strain RNR3, hits give low values 0.0523 | locus YIL073C, strain SPO22, hits give low values 0.0945 | locus YIL125W, strain kgd1, hits give low values 0.0556 | locus YIR030C, strain dcg1, hits give low values 0.0579 | locus YJL092W, strain hpr5, hits give low values 0.0561 | locus YJL095W, strain BCK1 (second series), hits give low values 0.057 | locus YJL095W, strain BCK1, hits give low values 0.049 and 0.102 | locus YJL115W, strain asf1, hits give low values 0.0685 | locus YJL129C, strain trk1, hits give low values 0.0884 | locus YJL134W, strain LCB3, hits give low values 0.0489 | locus YJL154C, strain vps35, hits give low values 0.0623 | locus YJL164C, strain tpk1, hits give low values 0.0632 | locus YJL166W, strain qcr8, hits give low values 0.0627 | locus YJL168C, strain set2, hits give low values 0.0598 | locus YJL187C, strain SWE1 (second series), hits give low values 0.0476 | locus YJL187C, strain SWE1, hits give low values 0.0566 | locus YJR043C, strain POL32, hits give low values 0.0614 | locus YJR066W, strain TOR1, hits give low values 0.00175
inactive: locus YDL185W, strain tfp1, hits give low values 0.967
